Counter-ions that a name gives are not always drawn. ± gives the standard deviation of the averaged measurements. The full ranking holds about 1,600 compounds; the median of “mitochondrial oxygen consumption rate normalised to cell number, Z score over the library” is about 0.065, and the lowest 2% start at about -2.2. This excerpt belongs to a sample that is enriched for the lowest values.
Test system: FaDu
Test: mitochondrial oxygen consumption rate normalised to cell number, Z score over the library; higher = higher oxygen consumption (negative = OCR reduction)
Settings: treatment time 24 h; assay medium: 5 mM galactose, 5 mM pyruvate, 4 mM glutamine; 10 µM
Protocol: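 Primary screen: FaDu cells were incubated 24 h with Pharmakon 1600 / TDI oncology set compounds at 2 or 10 uM. Mitochondrial-specific OCR (basal minus 2 uM antimycin A) was measured on a Seahorse XF96 in assay medium with 5 mM galactose, 5 mM pyruvate and 4 mM glutamine, then corrected for Hoechst cell number and expressed as a Z score […]. Compounds that cut cell number by >66% were excluded. Two repeats.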

Compound	mitochondrial oxygen consumption rate normalised
CNC(=O)c1cc(Oc2ccc(NC(=O)Nc3ccc(Cl)c(C(F)(F)F)c3)cc2)ccn1	-2.31 ± 0.25
C#C[C@]1(OC(C)=O)CC[C@H]2[C@@H]3CCC4=CC(=NO)CC[C@@H]4[C@H]3CC[C@@]21CC (mixture of isomers)	1.1 ± 0.091
CC(C)(C)CC(=O)OCC(=O)[C@@]1(O)CC[C@H]2[C@@H]3CCC4=CC(=O)C=C[C@]4(C)[C@H]3[C@@H](O)C[C@@]21C	-0.63 ± 0.68
COc1cc([C@@H]2c3cc4c(cc3[C@@H](O[C@@H]3O[C@@H]5CO[C@@H](c6cccs6)O[C@H]5[C@H](O)[C@H]3O)[C@H]3COC(=O)[C@H]23)OCO4)cc(OC)c1O	-3.75 ± 0.66
COc1cc([C@@H]2c3cc4c(cc3[C@@H](O[C@@H]3O[C@@H]5CO[C@@H](C)O[C@H]5[C@H](O)[C@H]3O)[C@H]3COC(=O)[C@H]23)OCO4)cc(OC)c1O [Etoposide]	-0.0499 ± 0.023
COc1cc([C@@H]2c3cc4c(cc3[C@@H](O[C@@H]3O[C@@H]5CO[C@@H](C)O[C@H]5[C@H](O)[C@H]3O)[C@H]3COC(=O)[C@H]23)OCO4)cc(OC)c1O	-1.53 ± 0.61
Nc1ccc2cc3ccc(N)cc3nc2c1	-2.55 ± 0.27
Nc1c2ccccc2nc2ccccc12	-1.9 ± 0.35
Cc1ccc2c(Br)cc(Br)c(OC(=O)c3ccccc3)c2n1	-2.31 ± 0.47
O=C(Oc1cccc2cccnc12)c1ccccc1	-0.0234 ± 0.66
O=C(OOC(=O)c1ccccc1)c1ccccc1	0.517 ± 0.52
CCCCCCCCCCCCCCCC[N+](C)(C)CCN(Cc1ccc(OC)cc1)c1ncccn1	-2.13 ± 0.31
CO/N=C1\C[C@]2(C[C@@H]3C[C@@H](C/C=C(\C)C[C@@H](C)/C=C/C=C4\CO[C@@H]5[C@H](O)C(C)=C[C@@H](C(=O)O3)[C@]45O)O2)O[C@H](/C(C)=C/C(C)C)[C@H]1C	-0.513 ± 0.34
Cc1cccc(C)c1NC(=O)c1ccccc1C(=O)O	-0.418 ± 1.1
CCCCC(CC)CCC(CC(C)C)OS(=O)(=O)O (configuration not stated)	0.745 ± 1.4
O.O.O=C([O-])CN(CCN(CC(=O)[O-])CC(=O)O)CC(=O)O.[Na+].[Na+]	1.52 ± 0.75
CC1(C)S[C@@H]2[C@H](NC(=O)Cc3ccccc3)C(=O)N2[C@H]1C(=O)O	-0.601 ± 0.075
COC(=O)Nc1nc2cc(C(=O)c3ccc(F)cc3)ccc2[nH]1	0.265 ± 0.4
CC(C)(C)NC[C@H](O)c1ccc(O)c(CO)c1	0.0168 ± 0.31
C[n+]1c2cc(N)ccc2cc2ccc(N)cc21	-4.5 ± 0.35
C=CCCCCCCCCC(=O)O	1.2 ± 0.61
Cc1c(C)c2c(c(C)c1O)CCC(C)(CCCC(C)CCCC(C)CCCC(C)C)O2 (stereo not drawn) [alpha-TOCHOPHEROL]	-0.681 ± 0.38

Compound	mitochondrial oxygen consumption rate normalised
CC(=O)OCC(=O)[C@@]12OC(C)(C)O[C@@H]1C[C@H]1[C@@H]3C[C@H](F)C4=CC(=O)C=C[C@]4(C)[C@@]3(F)[C@@H](O)C[C@@]12C	0.605 ± 0.52
CN[C@H]1CC[C@@H](c2ccc(Cl)c(Cl)c2)c2ccccc21	-0.618 ± 0.057
OC[C@H]1O[C@@H](n2cnc3c2N=CNC[C@H]3O)C[C@@H]1O [Pentostatin]	0.38 ± 0.31
C[C@@H]1O[C@@H]1P(=O)(O)O	0.794 ± 0.12
C=CCNC(N)=S	0.218 ± 1.4
Oc1c(Br)cc(Br)c2cccnc12	-1.77 ± 0.19
CCOc1ccc2nc3cc(N)ccc3c(N)c2c1	-3.35 ± 0.25
CCOc1ccc2nc(S(N)(=O)=O)sc2c1	-0.459 ± 0.36
CN(Cc1cc(Br)cc(Br)c1N)C1CCCCC1	0.728 ± 0.24
NNCCc1ccccc1	-0.3 ± 0.16
CO[C@H]1/C=C/O[C@@]2(C)Oc3c(C)c(O)c4c(O)c(c5c(nc6cc(C)ccn65)c4c3C2=O)NC(=O)/C(C)=C\C=C\[C@H](C)[C@H](O)[C@@H](C)[C@@H](O)[C@@H](C)[C@H](OC(C)=O)[C@@H]1C	0.795 ± 0.38
Cc1ccc(Nc2nccc(N(C)c3ccc4c(C)n(C)nc4c3)n2)cc1S(N)(=O)=O [Pazopanib HCl]	-0.379 ± 0.45
OCC(S)CS (configuration not stated)	-0.239 ± 0.68
CCCCOc1ccc(C(=O)CCN2CCCCC2)cc1	-0.0802 ± 0.69
N=C(N)c1ccc(N=NNc2ccc(C(=N)N)cc2)cc1	-0.185 ± 0.46
N=C(N)c1ccc(OCCCCCOc2ccc(C(=N)N)cc2)cc1	-3.01 ± 0.078
CC1CCN(CCCC(=O)c2ccc(F)cc2)CC1	-0.602 ± 0.36
CCCCC/C=C/CCC(=O)N[C@H]1[C@H](Oc2c3cc4cc2Oc2ccc(cc2Cl)[C@@H](O[C@@H]2O[C@H](CO)[C@@H](O)[C@H](O)[C@H]2NC(C)=O)[C@@H]2NC(=O)[C@H](NC(=O)[C@@H]4NC(=O)[C@H]4NC(=O)C(Cc5ccc(c(Cl)c5)O3)NC(=O)[C@H](N)c3ccc(O)c(c3)Oc3cc(O)cc4c3)c3ccc(O)c(c3)-c3c(OC4O[C@H](CO)[C@@H](O)[C@H](O)[C@@H]4O)cc(O)cc3[C@@H](C(=O)O)NC2=O)O[C@H](CO)[C@@H](O)[C@@H]1O (some centres not stated) [TEICOPLANIN [A(2-1) shown]]	1.41 ± 0.64
COCCCOc1cc(C[C@@H](C[C@H](N)[C@@H](O)C[C@H](C(=O)NCC(C)(C)C(N)=O)C(C)C)C(C)C)ccc1OC	0.624 ± 0.066
Nc1ncnc2c1ncn2[C@@H]1O[C@H](CO)[C@@H](O)[C@@H]1O	0.868 ± 0.46
Cc1ccccc1N1C(=O)c2cc(S(N)(=O)=O)c(Cl)cc2NC1C (configuration not stated)	0.24 ± 0.2
CCCSc1ccc2[nH]c(NC(=O)OC)nc2c1	0.883 ± 0.12

Compound	mitochondrial oxygen consumption rate normalised
O=C1c2c(O)cc(CO)cc2C(OC2OC(CO)C(O)C(O)C2O)c2cccc(OC3OC(CO)C(O)C(O)C3O)c21 (configuration not stated) [CASANTHRANOL [cascaroside A shown]]	-0.942 ± 0.28
C[C@H](Cn1cnc2c(N)ncnc21)OCP(=O)(O)O	0.449 ± 0.26
CCC1=C(C)CN(C(=O)NCCc2ccc(S(=O)(=O)NC(=O)N[C@H]3CC[C@H](C)CC3)cc2)C1=O	0.0168 ± 0.78
Cc1c(-c2cnccn2)ssc1=S	-0.416 ± 0.25
Cc1nccnc1N1CCCCC1	0.47 ± 0.26
CC(=O)NC(Cc1ccccc1)C(=O)O (configuration not stated)	0.121 ± 0.33
C[Se]CC[C@H](N)C(=O)O	0.623 ± 0.23
CC(=O)OCC(=O)[C@@]1(O)[C@H](OC(C)=O)C[C@H]2[C@@H]3CCC4=CC(=O)C=C[C@]4(C)[C@@]3(F)[C@@H](O)C[C@@]21C	0.894 ± 0.33
CS(=O)(=O)CCNCc1ccc(-c2ccc3ncnc(Nc4ccc(OCc5cccc(F)c5)c(Cl)c4)c3c2)o1 [Lapatinib Ditosylate]	-0.0282 ± 1.2
O.O.O.O.O=C([O-])CC(O)(CC(=O)[O-])C(=O)[O-].[Li+].[Li+].[Li+]	-0.228 ± 1.6
CC1(C)[C@H](C(=O)O)N2C(=O)C[C@H]2S1(=O)=O	0.32 ± 0.83
Nc1c2c(nc3ccccc13)CCCC2	1.05 ± 0.93
CCCCCCc1ccc(O)cc1O.Nc1c2ccccc2nc2ccccc12	-2.93 ± 0.2
CCCCCCc1ccc(O)cc1O	0.48 ± 0.24
O=C(O)c1cc(-c2ccccc2)nc2ccccc12	0.349 ± 0.05
Oc1c(Cl)cc(Cl)c(Cl)c1Cc1c(O)c(Cl)cc(Cl)c1Cl	-6.031 ± 0.028
O=C(Nc1cc(Cl)cc(Cl)c1O)c1c(O)c(Cl)cc(Cl)c1Cl	1.06 ± 0.89
Oc1c(Cl)cc(Cl)cc1Sc1cc(Cl)cc(Cl)c1O	6.804 ± 0.06
O=C(NCc1ccccc1)OCCO	1.42 ± 0.86
CCCCC(CC)COc1ccc(-c2nc(-c3ccc(OC)cc3)nc(-c3ccc(OCC(CC)CCCC)cc3O)n2)c(O)c1 (configuration not stated)	0.282 ± 0.45
Cc1ccccc1OCC(O)CO (configuration not stated)	-0.432 ± 0.61
O=C1C(O)=C(O)C(=O)C(O)=C1O	0.611 ± 0.72

Compound	mitochondrial oxygen consumption rate normalised
Cc1oc(=O)oc1CN1CCN(c2cc3c(cc2F)c(=O)c(C(=O)O)c2n3C(C)S2)CC1 (configuration not stated)	0.0314 ± 0.4
NC(=O)CCCCC1CCSS1 (configuration not stated)	1.43 ± 0.3
CCN[C@@H]1C[C@H](N)[C@@H](O[C@H]2OC(CN)=CC[C@H]2N)[C@H](O)[C@H]1O[C@H]1OC[C@](C)(O)[C@H](NC)[C@H]1O	1.16 ± 0.38
O=C1/C(=C/c2cccs2)CCC/C1=C\c1cccs1	0.0645 ± 0.73
CC(C)n1c(/C=C/C(O)CC(O)CC(=O)O)c(-c2ccc(F)cc2)c2ccccc21 (configuration not stated)	-1.03 ± 0.072
CC(=O)[C@@]1(O)CC[C@H]2[C@@H]3C=C(Cl)C4=CC(=O)[C@@H]5C[C@@H]5[C@]4(C)[C@H]3CC[C@@]21C	-0.129 ± 1.6
Cc1cc(/C=C/c2ccc3cc(N(C)C)ccc3[n+]2C)c(C)n1-c1ccccc1	-5.57 ± 0.19
COc1cc2/c(=N/c3ccc(Br)cc3F)nc[nH]c2cc1OCC1CCN(C)CC1 [vandetanib]	0.909 ± 1.7
CCN(CC)C(=O)c1cccnc1	-0.362 ± 0.74
OCc1ccccc1O[C@@H]1O[C@H](CO)[C@@H](O)[C@H](O)[C@H]1O	0.956 ± 0.64
O=C(c1ccc(OCCN2CCCCC2)cc1)c1c(-c2ccc(O)cc2)sc2cc(O)ccc12 [Raloxifene HCl]	-0.567 ± 1.1
O=C(c1ccc(OCCN2CCCCC2)cc1)c1c(-c2ccc(O)cc2)sc2cc(O)ccc12	-0.0851 ± 0.4
COc1ccc(-n2nc(CCC(=O)N(C)O)cc2-c2ccc(Cl)cc2)cc1	-0.88 ± 0.44
FC(F)(Cl)C(F)(F)Cl	0.262 ± 0.59
CC12CCC(CC1=O)C2(C)C (configuration not stated)	0.477 ± 0.051
C/C(=C\c1csc(C)n1)[C@@H]1C[C@@H]2O[C@]2(C)CCC[C@H](C)[C@H](O)[C@@H](C)C(=O)C(C)(C)[C@@H](O)CC(=O)N1 [Ixabepilone]	-0.637 ± 0.14
OC[C@H]1O[C@@H](O[C@@H]2[C@@H](CO)OC(O)(CO)[C@H]2O)[C@H](O)[C@@H](O)[C@H]1O (mixture of isomers)	1.09 ± 0.68
CN(C)CC(c1ccc(O)cc1)C1(O)CCCCC1 (configuration not stated)	0.524 ± 0.65
S=C=Nc1ccc(N=C=S)cc1	0.759 ± 0.026
CC(=O)O[C@H]1C(=O)[C@@]2(C)[C@H]([C@H](OC(=O)c3ccccc3)[C@]3(O)C[C@H](OC(=O)[C@H](O)[C@@H](NC(=O)c4ccccc4)c4ccccc4)C(C)=C1C3(C)C)[C@]1(OC(C)=O)CO[C@@H]1C[C@@H]2O	0.221 ± 0.61
CC(=O)O[C@H]1C(=O)[C@@]2(C)[C@H]([C@H](OC(=O)c3ccccc3)[C@]3(O)C[C@H](OC(=O)[C@H](O)[C@@H](NC(=O)c4ccccc4)c4ccccc4)C(C)=C1C3(C)C)[C@]1(OC(C)=O)CO[C@@H]1C[C@@H]2O [Paclitaxel]	-0.326 ± 0.26

Reference: the supplement of paper PMC4962491
